# Most compounds without a hit are left out; they make up all but 12% or so of the library.
# HP1b binding inh: blocks HP1-beta chromodomain binding to methylated histone tails; Potency, µM (top dose mostly 114 µM), inactives show at the top dose activity change, negative = inhibition, most hits filed as inhibitors; AlphaScreen HP1-beta / biotin-H3K9me3 peptide binding; actives 0.56% (n = 390,000); P83916; also: nearly all actives have a fitted effect of over 70% in size
# Target sequence (P83916 whole entry, looked up): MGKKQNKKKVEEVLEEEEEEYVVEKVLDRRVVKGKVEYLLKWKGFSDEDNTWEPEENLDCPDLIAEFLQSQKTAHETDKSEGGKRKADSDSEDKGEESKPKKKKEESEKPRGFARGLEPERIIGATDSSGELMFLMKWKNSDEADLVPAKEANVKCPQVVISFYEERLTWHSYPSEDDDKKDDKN
#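 Compound inhibition of the preformed complex between 50 nM HP1-beta and 50 nM biotinylated H3K9me3 peptide was read by AlphaScreen. Buffer was PBS pH 7.4 with 0.01% Tween-20. Incubations ran 30 min at room temperature, with 10 ug/mL donor/acceptor beads.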
# BAZ2B block: inhibitors of human BAZ2B bromodomain; actives 4.4% (n = 360,000); Potency, µM (titrated, usually from 114 µM), inactives show at the top dose activity change, negative = inhibition, most hits filed as inhibitors; Q9UIF8; AlphaScreen BAZ2B-H3K14Ac peptide displacement; also: % is scaled to controls: 0 for no effect and ±100 for the full control effect; nearly all actives have a fitted effect of over 60% in size
#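 Inhibition is scored as reduced AlphaScreen emission. The BAZ2B/b-H3(5-23)K14Ac complex (50 nM each) in PBS pH 7.4, 0.01% Tween-20 meets compound (up to 110 uM) for 30 min at RT before bead addition.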
# Sfp inh: blocks B. subtilis Sfp PPTase activity; Q9F4F7; Biochemical Sfp PPTase activity, qHTS; Potency, µM, for the others: largest response in the series, negative = inhibition, hits mostly inhibitors; actives 3.5% (n = 310,000); AID 1490;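 also: the enzyme is Sfp with the accession as filed and its product quenches rhodamine fluorescence; 0% = enzyme reaction without inhibitor and -100% = no enzyme wells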
#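 Compounds were incubated with enzyme (final 15 nM) for 15 min at room temperature before substrate addition started the reaction. Fluorescence at 525 nm excitation, 598 nm emission was recorded immediately and after 30 minutes.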
# G9a block: G9a (human) methyltransferase inhibition; Potency, µM (highest dose often 102 µM), for the others: top-dose activity, negative = inhibition, most hits filed as inhibitors; Q96KQ7; actives 8.8% (n = 350,000); G9a H3K9 monomethylation, AlphaScreen, 2 h; also: % is scaled to controls: 0 for no effect and ±100 for the full control effect; nearly all actives have a fitted effect of over 75% in size
# Target sequence (Q96KQ7 913-1193 limits assumed): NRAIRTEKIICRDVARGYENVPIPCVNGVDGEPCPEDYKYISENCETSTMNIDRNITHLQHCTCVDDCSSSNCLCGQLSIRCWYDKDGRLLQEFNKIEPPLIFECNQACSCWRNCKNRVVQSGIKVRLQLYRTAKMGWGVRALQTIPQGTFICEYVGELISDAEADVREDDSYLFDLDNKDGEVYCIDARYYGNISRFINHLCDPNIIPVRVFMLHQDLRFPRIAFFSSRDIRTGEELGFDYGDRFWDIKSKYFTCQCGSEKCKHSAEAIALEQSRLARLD
#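 AlphaScreen read-out: biotin-H3K9 peptide (500 nM) methylation by 20 nM enzyme with 20 uM SAM, 2 h at room temperature after 15 min compound preincubation; anti-monomethyl H3K9 antibody plus donor/acceptor beads, 10 min dark.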
# L3MBTL1 block: blocks human L3MBTL1; Potency, µM (titrated, usually from 57.1 µM), without a hit: at the highest dose activity, negative = inhibition, most hits filed as inhibitors; actives 0.66% (n = 230,000); AlphaScreen L3MBTL1–H3K9me1 peptide binding; also: % is scaled to controls: 0 for no effect and ±100 for the full control effect; nearly all actives have a fitted effect of over 60% in size
#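 First, the protein-peptide complex forms for 30 min at room temperature (L3MBTL1 50 nM, biotinylated H3K9me1 peptide 75 nM). Next, compounds are pin-transferred and incubated 30 min. Finally, AlphaScreen beads are added and read after 30 min.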
# JMJD2A Tudor inh: JMJD2A Tudor domain (human) inhibition; O75164; AlphaScreen JMJD2A-Tudor / H3K4me3 peptide binding; Potency, µM (doses to about 114 µM), for the others: at the top dose activity change, negative = inhibition, usual class: inhibitors; actives 4.4% (n = 390,000); AID 504339; also: % is scaled to controls: 0 for no effect and ±100 for the full control effect; nearly all actives have a fitted effect of over 50% in size
# The depositor's hits bear a star; ? = inconclusive; / = no result given; [ ] = dose if it differs, or a comment. Calls follow the shape of the dose curve; as a rule, active = well fitted curve in the direction sought with a large enough effect; inconclusive = small, poorly fitted or top-dose-only effect, or another doubt; inactive = no such curve, though single readings can be large; an effect the other way counts as inactive or inconclusive. Potency is read from the fitted curve at half-maximal effect.
SMILES,HP1b binding inh,BAZ2B block,Sfp inh,G9a block,L3MBTL1 block,JMJD2A Tudor inh
O=C(COc1ccccc1[N+](=O)[O-])N1CCC(Cc2ccccc2)CC1,-21%,/,-2%,?,/,-5%[11.4 µM]
COC(=O)C1CCN(C(=O)c2ccc(OC3CCN(Cc4ccccn4)CC3)cc2)CC1,30%,-1%,1%,-38%,0%,?
O=c1ccc2c(-c3ccccc3)c3ccc(O)cc3oc-2c1,?,15%,32µM*,74%,/,-29%
COc1ccc(N2CCN(C(=O)c3ccc(S(=O)(=O)N4CCOCC4)cc3)CC2)cc1,-17%,-28%,9%,8.9µM*,-2%,-27%
COc1cc(-c2cc(C(=O)NCc3ccco3)c3ccccc3n2)cc(OC)c1OC,10%,-35%,-14%,50µM*,/,-28%
C/C(=N\NC(=O)c1cccc(O)c1)c1cccc(NC(=O)c2ccc(F)cc2)c1,32%,-26%,13%,7%,/,-13%
Nc1ccccc1NC1CCCCC1,?,32µM*,-19%,50µM*,/,56µM*
O=C(c1ccco1)N(c1ccccn1)c1ccccn1,33%,-3%,-6%,5%[2.33 µM],/,2%
Cn1c(=S)c2[nH]c(SCc3cccnc3)nc2n(C)c1=O,1%,/,/,/,/,8.9µM*
Cc1cccc(N2C(=O)CCC2=O)c1,41%,-2%,14%,15%[59 µM],?,18%[57.1 µM]
CC(/C=C/c1ccco1)=N\NC(=O)COc1ccc(C)c(C)c1,15%,?,?,40µM*,-25%,-33%
N#CC1=C2SCN(C3CCCCC3)CN2C(=O)CC1c1c(F)cccc1Cl (configuration not stated),?,/,/,2.8µM*,/,22µM*
Cc1ccc(CN2CCN(C(=O)c3ccco3)CC2)cc1,15%,-1%,-3%,11%[59 µM],9%[11.4 µM],-19%
CCCCn1cc(S(=O)(=O)c2ccc(OC)cc2)c(=O)c2cc(F)c(N3CCOCC3)cc21,28%,2%,/,6%[59 µM],/,-11%
Brc1ccc(-c2csc(N3CCCCC3)n2)cc1,/,23%,/,5%[12.7 µM],18%,/
COc1cccc2sc(N(CCCN(C)C)C(=O)COc3ccc(Cl)cc3)nc12,26%,/,-26%,79µM*,/,-20%
CN(C)CCCN1C(=O)C(=O)/C(=C(/O)c2ccc3c(c2)OCCO3)C1c1ccco1 (configuration not stated),/,2%,8%,-1%,2%,/
Cc1cc2c(c(/C=C/C(=O)c3ccccc3)c1)OC1(C=C2)Oc2ccccc2C(=O)N1C (configuration not stated),16%,?,-2%,50µM*,-5%,-33%
CCCCCCNc1ncnc2c1sc1nc(N3CCOCC3)c3c(c12)CCCC3,46%,4%,/,11%[59 µM],/,-3%
O=C(O)c1ccccc1-c1ccc(/C=C/c2cc(C(F)(F)F)[nH]c(=O)n2)o1,7%,?,-29%,40µM*,-17%,-26%
C=CCn1c(-c2ccc(OC)c(OC)c2)n[nH]c1=S,14%,-8%,79µM*,-13%[59 µM],-8%,25µM*
COc1ccc(OC)c(C2C3=C(N=C4SCC(=O)N42)c2ccccc2CC3)c1 (configuration not stated),11%,50µM*,?,?,-30%,?
CC(C(=O)Nc1ccc(C(F)(F)F)cc1)N(C)CC(=O)N1CCN(Cc2ccccc2)CC1 (configuration not stated),20µM*,/,/,/,-5%,0.89µM*
CCCCCCC1(C)NC(c2ccc3c(c2)OCO3)=CC(c2cc(Br)ccc2O)N1 (configuration not stated),24%,/,/,/,/,-15%
NS(=O)(=O)c1ccc(CCNC(=O)CNC(=O)c2ccc(F)cc2)cc1,-19%,6%,5%,2%,/,-14%
SMILES,HP1b binding inh,BAZ2B block,Sfp inh,G9a block,L3MBTL1 block,JMJD2A Tudor inh
CCN1CCN(c2cc(C)c3cc(NC(=S)N(C)Cc4ccccc4)ccc3n2)CC1,13%,-33%,7%,?,/,?
CC(C)(O)c1cc(=O)sc2nc3ccccc3n12,35%,-4%,10%,-7%[59 µM],3%,-4%
COC(=O)C1=C(C(=O)OC)[C@@H]2N(C)c3ccc(OC)cc3[C@@]23C[C@@H](C(=O)OC)N(S(=O)(=O)c2ccc4c(c2)OCCN4C)C3=N1,/,/,2%,/,/,/
O=S(=O)(c1ccc2c(c1)CCCC2)N1CCN(c2nc(-c3ccccc3)nc3ccccc23)CC1,32%,/,/,/,/,-16%
CCOC(=O)c1ccccc1NC(=O)CN1C(=O)CC(c2ccccc2)Sc2ccccc21 (configuration not stated),12%,-10%,/,-28%[59 µM],/,-20%
Cc1ccc(C)c(-n2[nH]c3c4c(ccc3c2=O)C(=O)c2ccccc2C4=O)c1,50µM*,45µM*,-8%,-7%[59 µM],-6%,?
S=c1[nH]cc(-c2ccccc2)n1-c1cccc(Cl)c1,19%,-33%,-9%,1.1µM*,-14%,56µM*
Cc1cccc(OCCCCCNCCO)c1,37%,6%,0%,-13%[59 µM],4%,-20%
O=C(Nn1c(-c2ccncc2)nc2ccccc2c1=O)c1ccccc1Br,10%,-4%,15%,50µM*,1%,-13%
Cc1cc(O)c(-c2cc(O)c(C)cc2O)cc1O,1.8µM*,50µM*,2.5µM*,2µM*,-20%,5µM*
CCOC(=O)N1CCN(C(=O)CSc2nnc(-c3cccc(OC)c3)o2)CC1,-8%,5%,-7%,50µM*,3%,?
O=C(Nc1ccc(Nc2ccccc2)cc1)c1ccccc1F,2%,?,-6%,/,-7%,?
NS(=O)(=O)c1cccc(NC(=O)CCCNC(=O)c2ccc(Cl)cc2)c1,18%,-10%,14%,19%,/,-10%
CCOC(=O)c1c(C)oc2c1c(C(c1ccncc1)N1CCOCC1)c(O)c1ccccc12 (configuration not stated),71µM*,14µM*,?,?,-5%,?
S=c1[nH]ccn1-c1c(Cl)cccc1Cl,25%[57 µM],-12%,5%,10µM*,3%,2%
Cc1cc(C)n(C(C)CC(=O)NCc2ccc(Cl)cc2)n1 (configuration not stated),-11%,-4%,/,11%[59 µM],/,-21%
CCN1C(=NCCc2c[nH]c3ccccc23)N[C@@H](c2ccccc2)[C@H](C(=O)OC)[C@H]1C,1%,?,-3%,79µM*,-4%,?
COc1ccc(-c2c3c(=O)n(C)c(=O)n(C)c3cn2-c2cccc(N)c2)cc1,?,?,/,11µM*,/,?
O=C(CSc1ccc(Br)cc1)N1CCN(C(=O)c2ccco2)CC1,46%,-6%,3%,45µM*,-7%,-8%

# High-throughput results as filed in PubChem.
